Activity calls are given as the source filed them. Rule for the calls: active = hit-call score of the fitted dose curve at least 0.9, where 1 is the maximum; inactive = score below 0.9.
Assays:
Settings in all cases: mRNA level, 48 h; actives raise or lower the signal
[1] = read-out: ABC Transporter (ABCB11), ABCB11 (gene 8647); experiment: LTEA_HepaRG_ABCB11: Life Technologies and Expression Analysis (LTEA) Assay for ABC Transporter (ABCB11) using HepaRG (AID 2283463)
Outline: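 HepaRG, 48 h exposure, 8-pt half-log CRC top 100 uM, 0.5% DMSO vehicle, duplicates. Readout: TaqMan qRT-PCR of ABCB11 mRNA, housekeeping-normalized (ACTB/GAPDH/POLR2A). Bidirectional fit vs DMSO baseline.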

[2] = read-out: ABC Transporter (ABCC2), ABCC2 (gene 1244); experiment: LTEA_HepaRG_ABCC2: Life Technologies and Expression Analysis (LTEA) Assay for ABC Transporter (ABCC2) using HepaRG (AID 2283464)
Outline: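 qRT-PCR (TaqMan, Fluidigm array) read-out of ABCC2 mRNA, normalized to three housekeeping genes. Differentiated HepaRG cells were treated 48 h in serum-free induction medium with 8-point half-log series from 100 uM in 0.5% DMSO; curves fitted bidirectionally relative to DMSO.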

[3] = read-out: Broad substrate specificity ATP-binding cassette transporter ABCG2 (Homo sapiens) (UniProt Q9UNQ0); experiment: LTEA_HepaRG_ABCG2: Life Technologies and Expression Analysis (LTEA) Assay for ABC Transporter (ABCG2) using HepaRG (AID 2283465)
Outline: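 HepaRG, 48 h exposure, 8-pt half-log series from 100 uM, 0.5% DMSO vehicle, duplicates. Readout: ABCG2 transcript by qRT-PCR (Fluidigm array), housekeeping-normalized; bidirectional curve fit relative to DMSO baseline.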

[4] = read-out: ATP-citrate lyase (ACLY), ACLY (gene 47); experiment: LTEA_HepaRG_ACLY: Life Technologies and Expression Analysis (LTEA) Assay for ATP-citrate lyase (ACLY) using HepaRG (AID 2283466)
Outline: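 qRT-PCR readout of ACLY transcript after 48 h chemical treatment of HepaRG cells; expression normalized to three housekeeping genes. Eight-point half-log series, highest 100 uM, 0.5% DMSO vehicle. Gain or loss fitted against DMSO baseline.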

[5] = read-out: Peroxisomal acyl-coenzyme A oxidase 1 (ACOX1) gene, ACOX1 (gene 51); experiment: LTEA_HepaRG_ACOX1: Life Technologies and Expression Analysis (LTEA) Assay for Peroxisomal acyl-coenzyme A oxidase 1 (ACOX1) gene using HepaRG (AID 2283467)
Outline: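 HepaRG, 48 h chemical exposure, 8-pt half-log series from 100 uM top, 0.5% DMSO vehicle, duplicates. Readout: ACOX1 mRNA by Fluidigm qRT-PCR, housekeeping-normalized; bidirectional fit vs DMSO baseline.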

[6] = read-out: Alkaline Phosphatase, Placental (ALPP) gene, ALPP (gene 250); experiment: LTEA_HepaRG_ALPP: Life Technologies and Expression Analysis (LTEA) Assay for Alkaline Phosphatase, Placental (ALPP) gene using HepaRG (AID 2283468);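 for AC50: differentiated human HepaRG liver cells in serum-free induction medium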
Outline: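 qRT-PCR readout of ALPP mRNA (Fluidigm TaqMan), normalized to ACTB/GAPDH/POLR2A, after 48 h chemical exposure of HepaRG cells; 8-point half-log series, top 100 uM, 0.5% DMSO vehicle. Bidirectional curve fit versus DMSO baseline.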

[7] = read-out: Bcl-2 (BAD) gene, BAD (gene 572); experiment: LTEA_HepaRG_BAD: Life Technologies and Expression Analysis (LTEA) Assay for Bcl-2 (BAD) gene using HepaRG (AID 2283469)
Outline: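 HepaRG, 48 h exposure, 8-pt half-log curve from 100 uM in 0.5% DMSO, duplicates. Readout: TaqMan qRT-PCR for BAD mRNA, housekeeping-normalised (ACTB/GAPDH/POLR2A); gain or loss fitted against DMSO baseline.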

[8] = read-out: Bcl-2 (BAX) gene, BAX (gene 581); experiment: LTEA_HepaRG_BAX: Life Technologies and Expression Analysis (LTEA) Assay for Bcl-2 (BAX) gene using HepaRG (AID 2283470)
Outline: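 Gene expression measured by Fluidigm qRT-PCR with three housekeeping genes for normalisation. HepaRG cells, plated 48 h beforehand, treated 48 h at up to 100 uM (8-point, half-log) in 0.5% DMSO. Bidirectional fitting versus DMSO.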

[9] = read-out: adenosine kinase (ADK) gene, ADK (gene 132); experiment: LTEA_HepaRG_ADK: Life Technologies and Expression Analysis (LTEA) Assay for adenosine kinase (ADK) gene using HepaRG (AID 2283471)
Outline: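 ADK expression quantified by qRT-PCR, normalised to three housekeeping genes, after 48 h exposure of HepaRG cells to eight concentrations (top 100 uM, half-log steps, duplicate, 0.5% DMSO). Up- or down-regulation fitted relative to vehicle.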

[10] = read-out: Alpha-fetoprotein (AFP) gene, AFP (gene 174); experiment: LTEA_HepaRG_AFP: Life Technologies and Expression Analysis (LTEA) Assay for Alpha-fetoprotein (AFP) gene using HepaRG (AID 2283472)
Outline: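 AFP transcript measured by TaqMan qRT-PCR with three housekeeping genes for normalization, after 48 h chemical treatment of HepaRG cells (top 100 uM, half-log steps, 0.5% DMSO). Gain or loss fitted against vehicle.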

[11] = read-out: BCL2L11 (gene 10018); experiment: LTEA_HepaRG_BCL2L11: Life Technologies and Expression Analysis (LTEA) Assay for Bcl-2 (BCL2L11) gene using HepaRG (AID 2283473)
Outline: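 HepaRG, 48 h exposure, 8-pt half-log series from 100 uM in 0.5% DMSO, duplicates; qRT-PCR (Fluidigm TaqMan) for BCL2L11, housekeeping-normalized; bidirectional curve fit relative to DMSO baseline.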

[12] = read-out: Apoptosis regulator Bcl-2 (Homo sapiens) (UniProt P10415); experiment: LTEA_HepaRG_BCL2: Life Technologies and Expression Analysis (LTEA) Assay for Bcl-2 gene using HepaRG (AID 2283475)
Outline: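 qRT-PCR of BCL2 transcript, normalized to three housekeeping genes (ACTB, GAPDH, POLR2A), after 48 h chemical exposure of HepaRG cells; concentrations top 100 uM with half-log dilutions, 0.5% DMSO vehicle, duplicates; changes up or down fitted relative to vehicle.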

[13] = read-out: Bcl-2 (BID) gene, BID (gene 637); experiment: LTEA_HepaRG_BID: Life Technologies and Expression Analysis (LTEA) Assay for Bcl-2 (BID) gene using HepaRG (AID 2283476)
Outline: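 Duplicate 48 h treatments of HepaRG cells in serum-free induction medium spanned 100 uM downward in half-log steps, 0.5% DMSO. Transcript change quantified by qRT-PCR against three housekeeping genes, fitted up or down versus DMSO.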

[14] = read-out: Caspase-3 (Homo sapiens) (UniProt P42574); experiment: LTEA_HepaRG_CASP3: Life Technologies and Expression Analysis (LTEA) Assay for cysteine-aspartic acid protease (CASP3) using HepaRG (AID 2283477)
Outline: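 HepaRG, 48 h exposure, 8 conc. (top 100 uM, half-log steps, duplicate), 0.5% DMSO vehicle; qRT-PCR of CASP3 transcript, housekeeping-normalised (ACTB/GAPDH/POLR2A); bidirectional curve fit vs DMSO baseline.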

[15] = read-out: Cytochrome P450 (CYP24A1), CYP24A1 (gene 1591); experiment: LTEA_HepaRG_CYP24A1: Life Technologies and Expression Analysis (LTEA) Assay for Cytochrome P450 (CYP24A1) using HepaRG (AID 2283478)
Outline: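 qRT-PCR read-out: CYP24A1 transcript levels normalized to three housekeeping genes, bidirectional curve fits against 0.5% DMSO baseline. Human HepaRG cells treated 48 h with chemicals at eight concentrations from 100 uM in half-log steps.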

[16] = read-out: Cytochrome P450 (CYP1A2), CYP1A2 (gene 1544); experiment: LTEA_HepaRG_CYP1A2: Life Technologies and Expression Analysis (LTEA) Assay for Cytochrome P450 (CYP1A2) using HepaRG (AID 2283479)
Outline: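 HepaRG, 48 h exposure, top 100 uM, half-log 8-pt, 0.5% DMSO vehicle, duplicates. Readout: TaqMan qRT-PCR of CYP1A2 mRNA, housekeeping-normalized (ACTB/GAPDH/POLR2A). Gain/loss fit relative to DMSO baseline.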

[17] = read-out: cysteine-aspartic acid protease (CASP8), CASP8 (gene 841); experiment: LTEA_HepaRG_CASP8: Life Technologies and Expression Analysis (LTEA) Assay for cysteine-aspartic acid protease (CASP8) using HepaRG (AID 2283480)
Outline: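 qRT-PCR readout of CASP8 mRNA, normalized to three housekeeping genes, after 48 h chemical exposure of HepaRG cells; 8-point half-log series, top 100 uM, 0.5% DMSO vehicle. Bidirectional curve fitting against DMSO baseline.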

[18] = read-out: Cytochrome P450 (CYP2B6), CYP2B6 (gene 1555); experiment: LTEA_HepaRG_CYP2B6: Life Technologies and Expression Analysis (LTEA) Assay for Cytochrome P450 (CYP2B6) using HepaRG (AID 2283481)
Outline: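 Read-out is CYP2B6 mRNA by TaqMan qRT-PCR, normalized to three housekeeping genes and fitted bidirectionally against 0.5% DMSO baseline. Human HepaRG cells received test chemicals for 48 h, top concentration 100 uM, half-log dilutions.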

[19] = read-out: Apolipoprotein A-V (APOA5) gene, APOA5 (gene 116519); experiment: LTEA_HepaRG_APOA5: Life Technologies and Expression Analysis (LTEA) Assay for Apolipoprotein A-V (APOA5) gene using HepaRG (AID 2283474)
Outline: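 HepaRG, 48 h chemical exposure in serum-free induction medium, 8-pt half-log series (top 100 uM), 0.5% DMSO vehicle, duplicates. Readout: APOA5 mRNA by qRT-PCR, housekeeping-normalized; bidirectional fit vs DMSO baseline.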

[20] = read-out: Cytochrome P450 2C19 (Homo sapiens) (UniProt P33261); experiment: LTEA_HepaRG_CYP2C19: Life Technologies and Expression Analysis (LTEA) Assay for CYP2C19 using HepaRG (AID 2283482)
Outline: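 HepaRG, 48 h chemical exposure, 8-pt half-log series from 100 uM in 0.5% DMSO, duplicates. Readout: CYP2C19 mRNA by TaqMan qRT-PCR, housekeeping-normalized. Bidirectional fit vs DMSO baseline; phenobarbital 1mM as induction control.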

Measured: AC50

Chain of Broad substrate specificity ATP-binding cassette transporter ABCG2 (Homo sapiens) (Q9UNQ0 whole entry, looked up): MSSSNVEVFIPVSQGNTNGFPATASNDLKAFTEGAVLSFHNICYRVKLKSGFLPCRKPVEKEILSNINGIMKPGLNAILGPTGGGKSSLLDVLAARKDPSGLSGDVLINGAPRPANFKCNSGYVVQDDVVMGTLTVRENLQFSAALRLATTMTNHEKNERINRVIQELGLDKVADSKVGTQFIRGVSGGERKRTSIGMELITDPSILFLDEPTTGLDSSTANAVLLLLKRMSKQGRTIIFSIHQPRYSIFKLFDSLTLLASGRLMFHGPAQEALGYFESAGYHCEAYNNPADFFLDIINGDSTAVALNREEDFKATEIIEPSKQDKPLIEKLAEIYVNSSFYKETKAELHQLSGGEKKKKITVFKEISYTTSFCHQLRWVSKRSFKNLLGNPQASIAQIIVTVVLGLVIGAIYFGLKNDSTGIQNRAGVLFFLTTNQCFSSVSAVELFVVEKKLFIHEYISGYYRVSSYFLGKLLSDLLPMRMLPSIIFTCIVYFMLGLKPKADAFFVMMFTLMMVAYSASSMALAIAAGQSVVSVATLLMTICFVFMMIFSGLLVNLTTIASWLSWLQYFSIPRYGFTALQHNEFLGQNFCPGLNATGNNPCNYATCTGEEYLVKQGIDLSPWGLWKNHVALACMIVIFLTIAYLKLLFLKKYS
Chain of Cytochrome P450 2C19 (Homo sapiens) (P33261 whole entry, looked up): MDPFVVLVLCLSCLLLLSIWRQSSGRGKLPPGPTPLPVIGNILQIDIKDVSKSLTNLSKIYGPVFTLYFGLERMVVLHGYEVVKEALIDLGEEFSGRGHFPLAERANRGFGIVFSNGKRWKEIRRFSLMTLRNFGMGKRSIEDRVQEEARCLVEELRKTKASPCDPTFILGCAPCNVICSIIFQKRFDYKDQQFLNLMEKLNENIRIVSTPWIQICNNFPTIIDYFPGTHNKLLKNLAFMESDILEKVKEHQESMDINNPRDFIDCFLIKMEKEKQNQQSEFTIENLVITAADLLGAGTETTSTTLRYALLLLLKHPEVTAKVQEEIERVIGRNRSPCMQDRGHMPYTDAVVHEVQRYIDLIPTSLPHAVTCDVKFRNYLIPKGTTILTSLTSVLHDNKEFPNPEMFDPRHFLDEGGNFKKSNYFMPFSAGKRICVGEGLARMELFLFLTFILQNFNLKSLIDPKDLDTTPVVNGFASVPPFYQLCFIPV
Chain of Apoptosis regulator Bcl-2 (Homo sapiens) (P10415 whole entry, looked up): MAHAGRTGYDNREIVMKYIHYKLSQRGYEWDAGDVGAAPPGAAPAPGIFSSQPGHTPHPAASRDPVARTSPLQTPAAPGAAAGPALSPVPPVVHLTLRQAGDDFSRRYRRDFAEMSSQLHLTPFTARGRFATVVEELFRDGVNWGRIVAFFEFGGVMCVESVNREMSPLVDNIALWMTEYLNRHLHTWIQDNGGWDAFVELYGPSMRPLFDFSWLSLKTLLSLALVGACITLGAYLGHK
Chain of Caspase-3 (Homo sapiens) (P42574 whole entry, looked up): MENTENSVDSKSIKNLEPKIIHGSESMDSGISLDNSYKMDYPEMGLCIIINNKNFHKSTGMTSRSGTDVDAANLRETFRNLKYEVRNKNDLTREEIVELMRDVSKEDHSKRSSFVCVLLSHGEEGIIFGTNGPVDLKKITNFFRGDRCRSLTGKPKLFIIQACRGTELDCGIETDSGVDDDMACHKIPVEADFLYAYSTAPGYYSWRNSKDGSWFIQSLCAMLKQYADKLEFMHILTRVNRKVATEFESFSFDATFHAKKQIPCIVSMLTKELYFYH

CCc1nc(N)nc(N)c1-c1ccc(Cl)cc1
active: [1] 33 µM | [4] 80.4 µM | [5] 18.6 µM | [6] 44.2 µM | [10] 32.8 µM | [12] 50 µM | [16] 23.8 µM | [18] 82.3 µM
not listed: [19] | [20]
inactive: all other assays above

C#CC(O)C(CC)CCCC (stereo not drawn)
not listed: [10] | [16] | [18]
inactive: all other assays above

O=C(O)CN(CC(=O)O)CC(=O)O
not listed: [11] | [16]
inactive: all other assays above

CC(=O)O
not listed: [11] | [16]
inactive: all other assays above

N[C@@H](Cc1c[nH]c2ccccc12)C(=O)O
active: [16] 14.4 µM
not listed: [10]
inactive: all other assays above

C=CCc1ccc(OC)c(OC)c1
active: [13] 9.92 µM
not listed: [11] | [16] | [18] | [19]
inactive: all other assays above

CCCCCCC(CCCCCCCCCCC(=O)OCC(COC(C)=O)OC(C)=O)OC(C)=O (stereo not drawn)
not listed: [10] | [19]
inactive: all other assays above

CC(C)(C)c1ccccc1
not listed: [10] | [16] | [18]
inactive: all other assays above

Oc1ccc(O)cc1
active: [16] 50 µM
not listed: [10]
inactive: all other assays above

COc1ccc(OC(F)(F)F)cc1CN[C@H]1CCCN[C@H]1c1ccccc1
active: [2] 82.9 µM | [4] 95.6 µM | [5] 64.3 µM | [9] 79.3 µM | [10] 9.61 µM | [14] 81.8 µM | [18] 86.1 µM | [20] 2.8 µM
not listed: [11] | [16]
inactive: all other assays above

Cc1occc(=O)c1O
not listed: [11] | [18]
inactive: all other assays above

COC(=O)CCCC(=O)OC
not listed: [10] | [18]
inactive: all other assays above

O=C(Oc1ccccc1)c1cccc(C(=O)Oc2ccccc2)c1
active: [16] 52.2 µM | [18] 15.9 µM
not listed: [10]
inactive: all other assays above

CC(=O)[C@@]1(O)CC[C@H]2[C@@H]3CCC4=CC(=O)CC[C@]4(C)[C@H]3CC[C@@]21C
active: [4] 39.6 µM | [10] 50 µM
not listed: [11] | [15] | [16] | [18] | [20]
inactive: all other assays above

Source: PubChem BioAssay (EPA / NIEHS)
